HIF act – HIF pathway transcriptional activation; activation, % at 7.5 µM (by protocol); hit rate 0.32% among 300,000; U2OS HRE-luciferase reporter, luminescence; normalized: DMSO 0%, desferrioxamine 100%;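 active means mean activation of at least 10% of the iron chelator positive control signal, with at least half of replicates also reaching 10%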
Dyrk1A ADPGlo – Dyrk1A (rat) kinase inhibition; Q63470; ADP-Glo luminescence, NFATc1 peptide; inhibition, % at 12.5 µM; hit rate 0.43% among 310,000; in the data active means inhibition above about 50%;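 further: plate controls were vehicle with enzyme for no effect and no enzyme for full effect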
STK33 inh – inhibitors of human STK33 kinase | Q9BYT3 | purified STK33, MBP phosphorylation, ADP-Glo luminescence | inhibition, % at 10 µM | hit rate 0.073% among 320,000;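 active means inhibition at or above 25%, using the most active replicate where run in duplicate; inactive means inhibition below 25%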
PP5 primary – inhibitors of human protein phosphatase 5 (PP5); P53041; purified PP5c, OMFP substrate fluorescence; inhibition, % at 6.7 µM; hit rate 0.18% among 320,000; AID 1987;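 active means inhibition above the campaign's mean inhibition across all tested compounds plus 3 SD, cut at about 9.5% in these data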;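 further: 0% = DMSO only and 100% = 100 µM cantharidin control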
PP1 inh – counter-screen for PP5 inhibitors: inhibitors of human PP1-alpha; purified PP1alpha, OMFP fluorescence; inhibition, % at 6.7 µM; hit rate 0.9% among 320,000;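 active means inhibition above the mean inhibition of all tested compounds plus 3 SD, computed separately for each screening campaign, cut at about 15% in these data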
Target sequence (P62136 whole entry, looked up): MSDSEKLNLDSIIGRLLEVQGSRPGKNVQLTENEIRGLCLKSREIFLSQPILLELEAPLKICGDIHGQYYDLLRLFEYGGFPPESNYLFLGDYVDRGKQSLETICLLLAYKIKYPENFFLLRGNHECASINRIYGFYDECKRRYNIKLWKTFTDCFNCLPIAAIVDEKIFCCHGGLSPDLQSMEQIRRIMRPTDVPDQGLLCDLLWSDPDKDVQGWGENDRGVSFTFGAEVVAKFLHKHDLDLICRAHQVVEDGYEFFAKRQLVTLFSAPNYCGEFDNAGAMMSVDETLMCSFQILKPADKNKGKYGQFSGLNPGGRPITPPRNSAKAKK
Numbers without * were called inactive; . = not tested or not shown. Shown are actives, neighbours in structure and some others; about 1.5% of the full set was active somewhere.

SMILES	HIF act	Dyrk1A ADPGlo	STK33 inh	PP5 primary	PP1 inh
CC(C)C(=O)N1CCC(n2nccc2NC(=O)CCc2ccccc2)CC1	0	.	0	1	-5
O=C(c1ccc(F)cc1)c1cc2ccc(O)cc2oc1=O	3	23	10	0	1
NC(=O)CSc1nnc(-c2ccccc2)c(-c2ccccc2)n1	-2	.	-1	-1	1
Oc1ccc(CCNc2c3ccccc3nc3ccccc23)cc1O	18*	13	-1	1	1
N#CCC(=O)N/N=C\c1ccc(OC/C=C/c2ccccc2)cc1	3	0	-1	1	17*
COc1cnc(N(C)C)nc1Sc1ccc(Cl)cc1	1	-3	0	2	1
O=C(Cn1cnc2sc(-c3ccccc3)cc2c1=O)NCc1ccccc1	2	-6	.	5	15*
COc1ccc(CCN(C)S(=O)(=O)c2cn(C)c(=O)n(C)c2=O)cc1OC	.	-2	.	1	0
CC1CN(c2nc3ccccn3c(=O)c2/C=C(\C#N)C(=O)N2CCOCC2)CC(C)O1 (stereo not drawn)	18*	5	-3	2	2
CCSc1nc(N2CCOCC2)c2c(c1C#N)CCCC2	-1	20	31*	6	4
CCC(C)c1ccccc1N1CC(C(=O)N2CCN(S(=O)(=O)c3cccc([N+](=O)[O-])c3)CC2)CC1=O (stereo not drawn)	.	-2	.	.	.
COC/C=C/C1=CC2=CC(=O)C(C)(OC(=O)c3cnc4ccccc4n3)C(=O)C2=CN1CCc1c[nH]c2ccccc12 (stereo not drawn)	1	.	0	2	17*
C=CCn1c(SCC(=O)Nc2ccccc2-c2ccccc2)nc2cc(C(=O)O)ccc2c1=O	0	5	-6	-1	0
CCC(=O)N1CCN(c2nc3ccc(Br)cc3s2)CC1	12*	.	-2	-1	-1
C=CCOc1nc(-c2ccccc2Cl)nc2ccccc12	63*	.	-1	-2	-2
O=C(NCc1cccs1)c1cc(-c2ccc(O)cc2)on1	5	-3	0	-3	0
C=CCn1c(=NC(=O)c2cc(-c3cccs3)nc3ccccc23)sc2cc(S(N)(=O)=O)ccc21	0	-2	-1	2	16*
N#C/C(=C\c1cccc(Br)c1)C(=O)N1CCCCC1	0	2	1	-2	4
CCCN=C(C)C1=C(O)c2ccccc2C1=O	3	-19	1	1	-4
Cc1noc(C)c1S(=O)(=O)N(CC(=O)NCCc1ccccc1)c1ccc(C(C)C)cc1	-1	1	0	3	-12
O/N=C(/c1ccccc1)c1cc2cc(Br)cc(Br)c2o1	1	-1	-1	-1	0
O=C(COC(=O)CC1SC(N2CCCC2)=NC1=O)Nc1c(F)c(F)c(F)c(F)c1F (stereo not drawn)	.	.	0	-1	-3
CCCCCn1c(SCc2ccncc2)nc2cc(C(=O)NCc3ccco3)ccc2c1=O	0	6	-1	3	16*
Cc1ccc2nc(N3C(=O)C(O)=C(C(=O)c4cc5ccccc5o4)C3c3cccs3)sc2c1 (stereo not drawn)	5	2	1	1	12
CNC(=S)N/N=C/c1cc(Br)cc(Br)c1O	0	9	0	1	2
SMILES	HIF act	Dyrk1A ADPGlo	STK33 inh	PP5 primary	PP1 inh
CCS(=O)(=O)c1ccc(-c2cccc(NC(=O)COc3ccc(Cl)cc3)c2)nn1	0	2	0	2	3
COC(=O)c1ccc(COC(=O)CCNS(=O)(=O)c2ccc(C)c(C)c2)cc1	.	1	.	.	.
Cc1ccc(-c2nc3c(Cl)cc(Cl)cc3c(=O)n2O)cc1	-19	9	-1	1	17*
COc1ccc(S(=O)(=O)NC2CC(=O)N(c3ccccc3)C2)cc1C (stereo not drawn)	0	7	0	2	-5
O=C(Nc1ccccc1C(=O)O)c1cccc(NS(=O)(=O)c2ccc(Br)cc2)c1	-2	-1	0	0	8
O=C(NNC(=O)C12CC3CC(CC(C3)C1)C2)[C@@H]1C[C@H]1c1ccccc1	0	-3	-1	2	-1
O=C(NCCCO)c1cc2c([nH]c3ccccc32)c(-c2ccccc2)n1	-1	4	29*	.	.
CCOC(=O)C(=Cc1ccc(OCc2ccc([N+](=O)[O-])cc2)c(OC)c1)C(=O)OCC	11*	-5	-2	4	-1
O=C(C1=C(O)C(=O)N(CCN2CCOCC2)C1c1cccc(Br)c1)c1cc2ccccc2o1 (stereo not drawn)	0	.	-2	1	19*
C/C(=N\NC(=O)c1nnn(-c2nonc2N)c1-c1ccccc1)c1ccccc1O	33*	4	-2	2	1
CCCC(=O)NC(c1ccc(N(C)C)cc1)c1ccc2cccnc2c1O (stereo not drawn)	48*	14	-2	4	6
Cn1c(-c2ccccc2)cc(=O)c2ccccc21	0	35	1	-2	-4
Oc1ccc2ccccc2c1N=Nc1ccccn1	33*	19	-10	5	2
COc1ccc(-c2nnc3sc(-c4ccco4)nn23)cc1OC	1	-2	2	3	-1
CCCCN(CC)CCNC(=O)c1cc2c(=O)n(C)c3ccccc3c2n1C	0	50	-2	0	-5
COCc1c(C(=O)N/N=C(\C)c2ccc(Cl)s2)nnn1-c1nonc1N	29*	4	0	2	-1
CSc1nc(SCC(=O)NC(c2ccccc2)c2ccccc2)c2c3c(sc2n1)CN(C)CC3	0	2	-2	3	16*
O=C(CSc1nc(N2CCCCC2)nc(N2CCCCC2)n1)c1ccccc1	0	5	28*	4	0
N#Cc1ccc(S(=O)(=O)N2CCc3[nH]c4ccc(F)cc4c3C2)cc1	0	-1	-2	3	0
Cc1c(Cl)c([N+](=O)[O-])nn1CC(=O)NCc1ccc(Cl)cc1	0	10	-1	0	-3
O=C(Nc1ccccc1Cl)ON=C1c2ccccc2-c2ccccc21	1	-5	9	5	0
CCOC(=O)c1sc(-c2ccc(C(F)(F)F)cc2)nc1O	1	-3	-2	-1	17*
Nc1c(Cl)cc(-c2csc(N3CCCC3c3nc4cc(Cl)c(N5CCCCC5)cc4n3CCCO)n2)cc1Cl (stereo not drawn)	1	-3	-1	4	17*
Cn1c(SCC(=O)c2ccccc2)nnc1-c1ccco1	13*	-11	-1	0	3
O=C1CC(=C2c3ccccc3-c3ccccc32)C(=O)N1CCN1CCN(c2ccccc2)CC1	1	.	-1	4	17*
COc1ccc(/C=N/NC(=O)C(=O)NCc2cccnc2)cc1	0	-2	-1	4	-3
Cc1ccc(OCCCCNC(C)c2ccccc2)c(C)c1 (stereo not drawn)	0	.	-11	2	0
